Consider 21 molecules from PubChem BioAssay (Tox21).

Inconclusive results are not listed. Entries that show only a call come without a potency. The source made the active and inactive calls. Unless noted, calls follow the shape of the dose curve; as a rule, active = well fitted inhibition curve with a large enough effect in the repeat runs; inconclusive = weak or mixed curves; inactive = no such curve, though single readings can be large or run the other way.

Sequence of Acetylcholinesterase (Homo sapiens) (P22303 whole entry, looked up): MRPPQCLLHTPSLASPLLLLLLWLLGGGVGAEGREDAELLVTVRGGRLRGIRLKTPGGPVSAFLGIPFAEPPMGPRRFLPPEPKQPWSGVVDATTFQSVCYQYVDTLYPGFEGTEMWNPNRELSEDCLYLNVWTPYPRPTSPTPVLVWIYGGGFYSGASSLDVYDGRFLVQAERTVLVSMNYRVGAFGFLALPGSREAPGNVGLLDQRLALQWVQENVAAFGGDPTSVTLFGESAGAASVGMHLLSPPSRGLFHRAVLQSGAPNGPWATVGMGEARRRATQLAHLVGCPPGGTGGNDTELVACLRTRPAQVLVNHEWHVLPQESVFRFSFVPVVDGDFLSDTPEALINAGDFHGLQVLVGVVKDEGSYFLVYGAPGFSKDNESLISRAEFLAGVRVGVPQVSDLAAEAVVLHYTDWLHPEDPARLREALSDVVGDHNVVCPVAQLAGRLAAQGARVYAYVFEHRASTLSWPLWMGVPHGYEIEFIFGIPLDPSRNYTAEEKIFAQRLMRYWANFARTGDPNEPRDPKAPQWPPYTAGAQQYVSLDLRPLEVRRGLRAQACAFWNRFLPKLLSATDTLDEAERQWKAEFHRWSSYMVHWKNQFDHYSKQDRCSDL

One test has as its target Acetylcholinesterase (Homo sapiens) (UniProt P22303). In words: Acetylcholinesterase (AChE) small molecule antagonists: enzyme-based qHTS assay (AID 1347397; calls by dose curve; also: nearly all actives have a fitted effect of over 55% in size; also: potency is read from the fitted curve at half-maximal effect). As to conditions: Potency: AChE enzyme activity inhibition; series mostly up to 115 µM. The gist of the method: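 Tox21 library chemicals are tested in qHTS format against recombinant human AChE. The enzyme, dispensed at 50 mU/mL, sits with compound for 30 min at room temperature. A DTNB–acetylthiocholine cocktail follows, and colour is read after 10 min.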
Consider `CCOP(=O)(OCC)Oc1cc(C)nc(C(C)C)n1`, for which the Potency is 5.67 µM (active).

As to `CNN`, the Potency result was “inactive”.

`ClC1=C(Cl)[C@]2(Cl)[C@@H]3[C@H]4C[C@H]([C@@H]5O[C@H]45)[C@@H]3[C@@]1(Cl)C2(Cl)Cl`: the Potency entry is “inactive”.

`CCOC(=O)Cc1ccccc1`: the Potency result was “inactive”.

As to `O=C(N[C@@H]1N=C(c2ccccc2F)c2cccc3c2N(CC3)C1=O)c1cc2ccccc2[nH]1`, the Potency entry is “inactive”.

On to `Brc1cccc(-c2ccccc2)c1`, for which the Potency entry was “inactive”.

On to `CC(Cl)CCl` (centres undefined), for which the Potency result was “inactive”.

Another test shares this target. In words: Acetylcholinesterase (AChE) small molecule antagonists: fluorescence cell-based qHTS assay (AID 1347398; calls by dose curve; also: nearly all actives have a fitted effect of over 50% in size; also: potency is read from the fitted curve at half-maximal effect). As to conditions: SH-SY5Y cells; Potency: AChE activity; series mostly up to 115 µM. An outline of the steps:
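Cellular AChE inhibition: SH-SY5Y cells treated with test chemical for 30 min at 37 C, then acetylthiocholine hydrolysis followed over 40 min at room temperature via thiocholine-reactive Thiolite Green fluorescence (490/520 nm).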
A general note: Quantitative high-throughput screening tests each substance at several concentrations.
For the molecule `CNC(=O)O/N=C(\C)C(C)S(C)(=O)=O` (centres undefined), the Potency is 447 µM (active).

As for `CNC(=O)/C=C(\C)OP(=O)(OC)OC`, the Potency was 31.7 µM (active).

Take `CC(C)=CCN1CC[C@@]2(C)c3cc(O)ccc3C[C@@H]1[C@@H]2C`: the Potency is 44.1 µM (active).

On to `CC1(C)[C@H](/C=C2\CCSC2=O)[C@@H]1C(=O)OCc1coc(Cc2ccccc2)c1`, for which the Potency entry was “inactive”.

In the case of `CN1CCc2cc(Cl)c(O)cc2[C@H]2c3ccccc3CC[C@@H]21`, the Potency is 21.9 µM (active).

For a further test the target is unchanged. In words: Acetylcholinesterase (AChE) small molecule antagonists: enzyme-based qHTS assay with human liver microsomes (AID 1347399; calls by dose curve; also: nearly all actives have a fitted effect of over 60% in size). As to conditions: Potency: qHTS inhibition; series mostly up to 115 µM. An outline of the steps: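 Recombinant human AChE (50 mU/mL in the enzyme mix) and human liver microsomes (0.25 mg/mL final) were preincubated with compound and NADPH (0.25 mg/mL final) for 30 min at 37 C. Acetylthiocholine/DTNB was then added; thiocholine was read colorimetrically after 10 min at room temperature.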
In the case of `Cc1ccc([N+](=O)[O-])[c]2c1[O][Hg]2`, the Potency entry is “inactive”.

For the molecule `CNC(=O)/C=C(\C)OP(=O)(OC)OC`, the Potency entry is “inactive”.

As for `CC(C)=CCN1CC[C@@]2(C)c3cc(O)ccc3C[C@@H]1[C@@H]2C`, the Potency entry was “inactive”.

For `CC1(C)[C@H](/C=C2\CCSC2=O)[C@@H]1C(=O)OCc1coc(Cc2ccccc2)c1`, the Potency entry is “inactive”.

As to `COP(=O)(OC)O/C(=C\Cl)c1cc(Cl)c(Cl)cc1Cl`, the Potency result is “inactive”.

`CN1CCc2cc(Cl)c(O)cc2[C@H]2c3ccccc3CC[C@@H]21`: the Potency entry was “inactive”.

For the next test, the target named is Cytochrome P450 2D6 (Homo sapiens) (UniProt P10635). In words: Cytochrome P450 Family 2 Subfamily D Member 6 (CYP2D6) small molecule antagonists: luciferase reporter qHTS assay (AID 1671196). Also: nearly all actives have a fitted effect of over 50% in size. Also: potency is read from the fitted curve at half-maximal effect. As to conditions: P450-Glo CYP2D6 enzyme assay, luciferin luminescence, 1 h; series mostly up to 115 µM. An outline of the steps: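 Luminogenic proluciferin substrate, CYP2D6 enzyme; 10 min RT preincubation with compound, NADPH regeneration system added, 1 h RT. Stop/detection reagent, 20 min RT, luminescence read (RLU). Signal proportional to CYP activity.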
Sequence of Cytochrome P450 2D6 (Homo sapiens) (P10635 whole entry, looked up): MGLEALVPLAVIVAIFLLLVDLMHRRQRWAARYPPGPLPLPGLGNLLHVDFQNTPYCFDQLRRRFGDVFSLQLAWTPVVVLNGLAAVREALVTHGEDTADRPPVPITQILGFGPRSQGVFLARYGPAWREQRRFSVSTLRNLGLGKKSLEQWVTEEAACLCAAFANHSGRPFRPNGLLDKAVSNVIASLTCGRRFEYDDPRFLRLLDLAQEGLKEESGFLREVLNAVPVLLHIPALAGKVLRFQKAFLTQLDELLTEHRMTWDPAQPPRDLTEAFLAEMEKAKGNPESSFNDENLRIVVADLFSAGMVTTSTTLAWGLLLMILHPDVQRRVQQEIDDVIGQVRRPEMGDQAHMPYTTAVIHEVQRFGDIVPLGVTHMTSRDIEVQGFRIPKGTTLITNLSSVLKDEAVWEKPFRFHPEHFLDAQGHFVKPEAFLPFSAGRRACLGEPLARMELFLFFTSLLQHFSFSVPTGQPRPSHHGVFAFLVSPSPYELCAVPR
On the technique in general: A reporter such as luciferase makes a cellular process visible.
Turning to `CCOP(=O)(OCC)Oc1nc(Cl)c(Cl)cc1Cl`, the Potency was 5.61 µM (active).

As for `Cc1ccc([N+](=O)[O-])[c]2c1[O][Hg]2`, the Potency is 0.871 µM (active).

In the case of `COc1ccc2[nH]cc(CCN(C(C)C)C(C)C)c2c1`, the Potency is 4.09 µM (active).

As for `CCOP(=O)(OCC)Oc1cc(C)nc(C(C)C)n1`, the Potency result is “inactive”.

In the case of `CNC(=O)/C=C(\C)OP(=O)(OC)OC`, the Potency entry was “inactive”.

Consider `COP(=O)(OC)Oc1ccc([N+](=O)[O-])cc1`, for which the Potency was 25.2 µM (active).

As to `CC1(C)[C@H](/C=C2\CCSC2=O)[C@@H]1C(=O)OCc1coc(Cc2ccccc2)c1`, the Potency is 39.9 µM (active).

Turning to `CC(Cc1ccc(O)cc1)NCC(O)c1cc(O)cc(O)c1` (centres undefined), the Potency was 9.77 µM (active).

In the case of `COP(=O)(OC)O/C(=C\Cl)c1cc(Cl)c(Cl)cc1Cl`, the Potency is 79.6 µM (active).

For the molecule `ClC1=C(Cl)[C@]2(Cl)[C@@H]3[C@H]4C[C@H]([C@@H]5O[C@H]45)[C@@H]3[C@@]1(Cl)C2(Cl)Cl`, the Potency entry is “inactive”.

Take `CCOC(=O)Cc1ccccc1`: the Potency entry was “inactive”.

For the molecule `O=C(N[C@@H]1N=C(c2ccccc2F)c2cccc3c2N(CC3)C1=O)c1cc2ccccc2[nH]1`, the Potency result was “inactive”.

Take `CN1CCc2cc3c(cc2C1O)OCO3` (centres undefined): the Potency is 2.01 µM (active).

Turning to `Brc1cccc(-c2ccccc2)c1`, the Potency result was “inactive”.

As for `CC(Cl)CCl` (centres undefined), the Potency result was “inactive”.

As for `CCn1cc[n+](C)c1` (tested in a mixture with another compound), the Potency entry was “inactive”.

As to `CN1CCc2cc(Cl)c(O)cc2[C@H]2c3ccccc3CC[C@@H]21`, the Potency is 0.0078 µM (active).

A further test deals with Cytochrome P450 2C19 (Homo sapiens) (UniProt P33261). In words: Cytochrome P450 Family 2 Subfamily C Member 19 (CYP2C19) small molecule antagonists: luciferase reporter qHTS assay (AID 1671197). Also: nearly all actives have a fitted effect of over 65% in size. Also: potency is read from the fitted curve at half-maximal effect. As to conditions: P450-Glo CYP2C19 enzyme, luciferin luminescence, 1 h; series mostly up to 115 µM. An outline of the steps: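 Inhibition of CYP2C19 was scored from loss of luminescence in a P450-Glo proluciferin substrate assay, NADPH-started and run 1 h at 37C, with ketoconazole as positive control.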
Sequence of Cytochrome P450 2C19 (Homo sapiens) (P33261 whole entry, looked up): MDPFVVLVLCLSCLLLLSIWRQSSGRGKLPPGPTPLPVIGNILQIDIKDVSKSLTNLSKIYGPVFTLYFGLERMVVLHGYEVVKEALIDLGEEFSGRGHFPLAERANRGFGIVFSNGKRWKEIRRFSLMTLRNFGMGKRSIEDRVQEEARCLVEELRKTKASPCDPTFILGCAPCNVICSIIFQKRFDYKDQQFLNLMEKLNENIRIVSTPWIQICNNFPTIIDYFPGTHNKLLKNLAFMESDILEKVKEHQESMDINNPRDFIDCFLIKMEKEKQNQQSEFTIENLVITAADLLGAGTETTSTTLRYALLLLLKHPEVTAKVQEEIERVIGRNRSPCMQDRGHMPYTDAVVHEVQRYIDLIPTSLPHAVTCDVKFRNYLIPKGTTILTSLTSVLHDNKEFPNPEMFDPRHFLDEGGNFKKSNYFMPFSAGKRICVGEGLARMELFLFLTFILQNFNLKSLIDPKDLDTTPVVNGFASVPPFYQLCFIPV
For the molecule `CCOP(=O)(OCC)Oc1nc(Cl)c(Cl)cc1Cl`, the Potency is 3.15 µM (active).

Regarding `Cc1ccc([N+](=O)[O-])[c]2c1[O][Hg]2`, the Potency was 2.19 µM (active).

In the case of `COc1ccc2[nH]cc(CCN(C(C)C)C(C)C)c2c1`, the Potency result was “inactive”.

Take `CNC(=O)/C=C(\C)OP(=O)(OC)OC`: the Potency result is “inactive”.

As for `CCCC[N+]1(C)CCCC1` (tested in a mixture with another compound), the Potency result was “inactive”.

Regarding `CC(C)=CCN1CC[C@@]2(C)c3cc(O)ccc3C[C@@H]1[C@@H]2C`, the Potency was 78.5 µM (active).

Consider `COP(=O)(OC)Oc1ccc([N+](=O)[O-])cc1`, for which the Potency is 20 µM (active).

As to `CNN`, the Potency entry is “inactive”.

`CC1(C)[C@H](/C=C2\CCSC2=O)[C@@H]1C(=O)OCc1coc(Cc2ccccc2)c1`: the Potency was 2.24 µM (active).

In the case of `CC(Cc1ccc(O)cc1)NCC(O)c1cc(O)cc(O)c1` (centres undefined), the Potency entry was “inactive”.

For `COP(=O)(OC)O/C(=C\Cl)c1cc(Cl)c(Cl)cc1Cl`, the Potency is 5.03 µM (active).

Turning to `ClC1=C(Cl)[C@]2(Cl)[C@@H]3[C@H]4C[C@H]([C@@H]5O[C@H]45)[C@@H]3[C@@]1(Cl)C2(Cl)Cl`, the Potency was 63.3 µM (active).

Regarding `CCOC(=O)Cc1ccccc1`, the Potency entry was “inactive”.

As to `Brc1cccc(-c2ccccc2)c1`, the Potency result is “inactive”.

On to `CCn1cc[n+](C)c1` (tested in a mixture with another compound), for which the Potency result was “inactive”.

With `CN1CCc2cc(Cl)c(O)cc2[C@H]2c3ccccc3CC[C@@H]21`, the Potency entry was “inactive”.

The target of a further test is Cytochrome P450 2C9 (Homo sapiens) (UniProt P11712). In words: Cytochrome P450 Family 2 Subfamily C Member 9 (CYP2C9) small molecule antagonists: luciferase reporter qHTS assay (AID 1671198). Also: nearly all actives have a fitted effect of over 50% in size. Also: potency is read from the fitted curve at half-maximal effect. As to conditions: P450-Glo CYP2C9 enzyme assay, luciferin luminescence; series mostly up to 115 µM. The gist of the method: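 CYP2C9 activity was measured with a P450-Glo proluciferin substrate. Enzyme–substrate mix was held with compound for 10 min at room temperature, then NADPH regeneration solution was added for 1 h at 37C. Luciferin product was read as luminescence.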
Sequence of Cytochrome P450 2C9 (Homo sapiens) (P11712 whole entry, looked up): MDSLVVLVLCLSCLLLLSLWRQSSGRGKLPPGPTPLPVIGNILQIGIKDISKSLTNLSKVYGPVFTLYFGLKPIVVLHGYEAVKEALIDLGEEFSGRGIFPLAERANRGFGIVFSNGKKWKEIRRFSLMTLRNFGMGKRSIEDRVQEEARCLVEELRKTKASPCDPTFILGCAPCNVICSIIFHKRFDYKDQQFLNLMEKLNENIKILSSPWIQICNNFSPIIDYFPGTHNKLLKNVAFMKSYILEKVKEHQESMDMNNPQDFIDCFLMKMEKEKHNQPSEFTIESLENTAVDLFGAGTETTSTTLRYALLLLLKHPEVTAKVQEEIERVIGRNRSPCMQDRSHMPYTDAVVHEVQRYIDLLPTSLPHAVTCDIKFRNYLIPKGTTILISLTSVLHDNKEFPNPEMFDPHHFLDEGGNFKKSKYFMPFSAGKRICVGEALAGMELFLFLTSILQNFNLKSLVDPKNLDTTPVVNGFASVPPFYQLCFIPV
Take `CCOP(=O)(OCC)Oc1nc(Cl)c(Cl)cc1Cl`: the Potency is 35.4 µM (active).

As to `CNC(=O)O/N=C(\C)C(C)S(C)(=O)=O` (centres undefined), the Potency entry was “inactive”.

Turning to `Cc1ccc([N+](=O)[O-])[c]2c1[O][Hg]2`, the Potency is 0.871 µM (active).

As to `COc1ccc2[nH]cc(CCN(C(C)C)C(C)C)c2c1`, the Potency entry was “inactive”.

For the molecule `CCOP(=O)(OCC)Oc1cc(C)nc(C(C)C)n1`, the Potency result is “inactive”.

With `CNC(=O)/C=C(\C)OP(=O)(OC)OC`, the Potency result is “inactive”.

For the molecule `CCCC[N+]1(C)CCCC1` (tested in a mixture with another compound), the Potency entry is “inactive”.

As to `CC(C)=CCN1CC[C@@]2(C)c3cc(O)ccc3C[C@@H]1[C@@H]2C`, the Potency entry was “inactive”.

Turning to `COP(=O)(OC)Oc1ccc([N+](=O)[O-])cc1`, the Potency entry was “inactive”.

`CNN`: the Potency result was “inactive”.

For `CC1(C)[C@H](/C=C2\CCSC2=O)[C@@H]1C(=O)OCc1coc(Cc2ccccc2)c1`, the Potency was 1.26 µM (active).

As to `CC(Cc1ccc(O)cc1)NCC(O)c1cc(O)cc(O)c1` (centres undefined), the Potency entry was “inactive”.

In the case of `COP(=O)(OC)O/C(=C\Cl)c1cc(Cl)c(Cl)cc1Cl`, the Potency was 44.8 µM (active).

For `O=C(N[C@@H]1N=C(c2ccccc2F)c2cccc3c2N(CC3)C1=O)c1cc2ccccc2[nH]1`, the Potency was 4.9 µM (active).

Regarding `CN1CCc2cc3c(cc2C1O)OCO3` (centres undefined), the Potency result is “inactive”.

Consider `CC(Cl)CCl` (centres undefined), for which the Potency entry was “inactive”.

On to `CCn1cc[n+](C)c1` (tested in a mixture with another compound), for which the Potency result was “inactive”.

With `CN1CCc2cc(Cl)c(O)cc2[C@H]2c3ccccc3CC[C@@H]21`, the Potency result is “inactive”.
